Experiment [1] in a line: BSK_4H_Eotaxin3: BioMAP Diversity Plus: 4H Assay for Eotaxin 3 Biomarker Activity (AID 2283000).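 On outcome: CCL26 protein level quantified by ELISA in parallel with SRB cytotoxicity check.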 To be noted: primary human endothelial cells (HUVEC); actives raise or lower the signal. An outline of the steps: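 Readout is Eotaxin-3 (CCL26) level by ELISA in primary human umbilical vein endothelial cells harvested 24 h after chemical exposure; activity fitted in both directions against DMSO control.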

Experiment [2] deals with human Peroxisome Proliferator-activated Receptor delta (PPARd), PPARD (gene 5467) (UniProt Q03181). Put plainly: ATG_PPARd_TRANS: Attagene TRANS-FACTORIAL HepG2 Assay for human Peroxisome Proliferator-activated Receptor delta (PPARd) (AID 2283002; active means hit-call score of the fitted dose curve at least 0.9, where 1 is the maximum). An outline of the steps: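 Cell-based TRANS reporter: HepG2, transient MRTU transfection, 24 h exposure. Readout = reporter mRNA (RT-PCR/CE, 6-FAM). Gain-of-signal fit vs DMSO control.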
human Peroxisome Proliferator-activated Receptor delta (PPARd), PPARD (gene 5467), sequence (Q03181 whole entry, looked up): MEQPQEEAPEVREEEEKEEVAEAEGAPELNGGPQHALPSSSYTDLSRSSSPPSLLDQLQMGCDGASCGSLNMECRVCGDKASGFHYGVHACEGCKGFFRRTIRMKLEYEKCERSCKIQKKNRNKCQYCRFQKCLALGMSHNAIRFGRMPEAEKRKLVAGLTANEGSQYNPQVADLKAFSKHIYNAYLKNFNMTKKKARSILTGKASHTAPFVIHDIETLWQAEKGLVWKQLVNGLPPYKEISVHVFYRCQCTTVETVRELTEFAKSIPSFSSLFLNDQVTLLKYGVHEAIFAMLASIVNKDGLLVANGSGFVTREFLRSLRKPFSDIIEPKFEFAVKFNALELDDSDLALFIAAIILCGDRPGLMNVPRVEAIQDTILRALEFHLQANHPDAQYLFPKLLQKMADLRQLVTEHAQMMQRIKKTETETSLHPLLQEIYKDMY

Read-out in experiment [3]: Intercellular Adhesion Molecule 1 (ICAM1), ICAM1 (gene 3383)
The experiment can be described thus: BSK_3C_ICAM1: BioMAP Diversity Plus: 3C Assay for Intercellular Adhesion Molecule 1 (ICAM1) Biomarker Activity (AID 2283003). As to conditions: primary human endothelial cells (HUVEC); actives raise or lower the signal. An outline of the steps: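 Human vascular endothelial primary cells, 3C conditions, 24 h treatment. ICAM-1 by ELISA.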

Experiment [4] has as its target human Retinoic Acid Receptor beta (RARb), RARB (gene 5915) (UniProt P10826). Put plainly: ATG_RARb_TRANS: Attagene TRANS-FACTORIAL HepG2 Assay for human Retinoic Acid Receptor beta (AID 2283004; active means hit-call score of the fitted dose curve at least 0.9, where 1 is the maximum). Summed up: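 Readout is reporter mRNA induction: RNA reverse-transcribed, PCR-amplified, FAM-labelled, HpaI-cut and resolved by capillary electrophoresis. Transiently transfected HepG2 cells carrying exogenous NR–Gal4 chimeras were dosed for 24 h; activity fitted upward relative to DMSO.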

A short description of experiment [5]: BSK_3C_Proliferation: Cell Proliferation Assessment in the BioMAP Diversity Plus: 3C Assay (AID 2283006).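 On AC50: potency may reflect either rise or fall in cell number versus DMSO.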 As to conditions: primary human endothelial cells (HUVEC). An outline of the steps: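 Proliferation of human vascular endothelial primary cells after 48 h dosing, quantified as SRB-stained protein at 560 nm relative to DMSO.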
For experiment [6], the target named is Peroxisome proliferator-activated receptor gamma (Homo sapiens) (UniProt P37231). The experiment can be described thus: ATG_PPARg_TRANS: Attagene TRANS-FACTORIAL HepG2 Assay for human Peroxisome Proliferator-activated Receptor-gamma (PPARg) (AID 2283007; active means hit-call score of the fitted dose curve at least 0.9, where 1 is the maximum). An outline of the steps:
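Endpoint reflects upward reporter mRNA change versus DMSO controls. Setup: transiently transfected HepG2, GAL4-UAS reporters driven by chimeric NR-Gal4, 24 h incubation, RT-PCR with capillary electrophoresis read-out.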

Experiment [7] concerns the target Nuclear receptor subfamily 1 group I member 2 (Homo sapiens) (UniProt O75469). Put plainly: ATG_PXR_TRANS: Attagene TRANS-FACTORIAL HepG2 Assay for human Pregnane X Receptor (PXR) (AID 2283008; active means hit-call score of the fitted dose curve at least 0.9, where 1 is the maximum). Summed up: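 Fluorescence intensity of FAM-labelled, HpaI-digested reporter amplicons, separated by capillary electrophoresis, quantifies induction. HepG2 cells with PXR-Gal4 trans-reporter system were exposed 24 h; DMSO defines baseline.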

Experiment [8] deals with human Retinoic Acid Receptor gamma (RARg), RARG (gene 5916) (UniProt P13631). Put plainly: ATG_RARg_TRANS: Attagene TRANS-FACTORIAL HepG2 Assay for human Retinoic Acid Receptor gamma (RARg) (AID 2283009; active means hit-call score of the fitted dose curve at least 0.9, where 1 is the maximum). Summed up:
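HepG2, RARg-GAL4 TRANS system, 24 h exposure; reporter mRNA by RT-PCR + CE fluorescence; increase over DMSO.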

Experiment [9] concerns the target Retinoic acid receptor RXR-alpha (Homo sapiens) (UniProt P19793). Put plainly: ATG_RXRa_TRANS: Attagene TRANS-FACTORIAL HepG2 Assay for human Retinoid X Receptor alpha (RXRa) (AID 2283012; active means hit-call score of the fitted dose curve at least 0.9, where 1 is the maximum). An outline of the steps:
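Cells (HepG2) carried transiently transfected GAL4-responsive reporter units. Following a 24 h chemical incubation, reporter mRNA induction was read via RT-PCR fragment analysis; DMSO served as negative control and baseline.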

Experiment [10] addresses human Thyroid Receptor alpha (THRa1), THRA (gene 7067) (UniProt P10827). Put plainly: ATG_THRa1_TRANS: Attagene TRANS-FACTORIAL HepG2 Assay for human Thyroid Receptor alpha (THRa1) (AID 2283014; active means hit-call score of the fitted dose curve at least 0.9, where 1 is the maximum). An outline of the steps:
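Transient HepG2 transfection, NR-Gal4 chimera driving GAL4-UAS reporters; 24 h compound exposure; total RNA, oligo(dT) RT, PCR, fluorescent primer extension, capillary electrophoresis. Upward direction vs DMSO control.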

Read-out in experiment [11]: E-selectin (Homo sapiens) (UniProt P16581)
The experiment can be described thus: BSK_3C_Eselectin: BioMAP Diversity Plus: 3C Assay for Eselectin Biomarker Activity (AID 2283015).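 On outcome: cell surface E-selectin protein quantified by ELISA 24 h after dosing.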 As to conditions: primary human endothelial cells (HUVEC); actives raise or lower the signal. An outline of the steps: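 HUVEC, 3C stimulation; compound exposure 24 h; E-selectin by ELISA; gain- or loss-of-signal fitted bidirectionally vs DMSO baseline.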

Read-out in experiment [12]: Interleukin-1 alpha (IL1a), IL1A (gene 3552)
The experiment can be described thus: BSK_BE3C_IL1a: BioMAP Diversity Plus: BE3C Assay for Interleukin-1 alpha (IL1a) Biomarker Activity (AID 2283016). To be noted: primary human bronchial epithelial cells; actives raise or lower the signal. An outline of the steps: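 Cultures of primary human bronchial epithelial cells receive test chemical. After 24 h, IL-1a is quantified by ELISA, while parallel wells are fixed in TCA and SRB-stained for total protein. Changes in either direction are fitted relative to DMSO.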

Read-out in experiment [13]: Monocyte Chemoattractant Protein-1 (MCP1), CCL2 (gene 6347)
The experiment can be described thus: BSK_3C_MCP1: BioMAP Diversity Plus: 3C Assay for Monocyte Chemoattractant Protein-1 (MCP1) Biomarker Activity (AID 2283017). To be noted: primary human endothelial cells (HUVEC); actives raise or lower the signal. Summed up:
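HUVEC, 3C system; 24 h chemical exposure; MCP-1 by ELISA; bidirectional curve fit vs DMSO baseline.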

Read-out in experiment [14]: Monocyte Chemoattractant Protein-1 (MCP1), CCL2 (gene 6347)
The experiment can be described thus: BSK_4H_MCP1: BioMAP Diversity Plus: 4H Assay for Monocyte Chemoattractant Protein-1 (MCP1) Biomarker Activity (AID 2283018). To be noted: primary human endothelial cells (HUVEC); actives raise or lower the signal. An outline of the steps: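 Readout: MCP-1 ELISA on compound-treated HUVEC, sampled 24 h post-dosing. Baseline and negative control DMSO; bidirectional fit. Overt toxicity checked alongside by sulforhodamine B protein staining at time of biomarker measurement.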

Read-out in experiment [15]: Human Leukocyte Antigen - DR isotype (HLADR), HLA-DRA (gene 3122)
Put plainly: BSK_3C_HLADR: BioMAP Diversity Plus: 3C Assay for Human Leukocyte Antigen - DR isotype (HLADR) Biomarker Activity (AID 2283019).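 On outcome: ELISA of cell-surface HLA-DR on HUVEC 24 h after dosing.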 As to conditions: primary human endothelial cells (HUVEC); actives raise or lower the signal. An outline of the steps: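 HUVEC, 3C stimulation, 24 h post-dose; HLA-DR by ELISA; bidirectional curve fit vs DMSO baseline; gain or loss of signal scored.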

Experiment [16] deals with human RAR-related Orphan Receptor beta (RORb), RORB (gene 6096) (UniProt Q92753). Put plainly: ATG_RORb_TRANS: Attagene TRANS-FACTORIAL HepG2 Assay for human RAR-related Orphan Receptor beta (RORb) (AID 2283010; active means hit-call score of the fitted dose curve at least 0.9, where 1 is the maximum). Summed up:
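In this TRANS-format test, human HepG2 cells express chimeric NR-Gal4 fusion proteins driving GAL4-UAS reporters. After 24 h dosing, reporter transcripts are measured by fluorescent RT-PCR/capillary electrophoresis, with DMSO as negative control.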

Experiment [17] addresses human Retinoid X Receptor beta (RXRb), RXRB (gene 6257) (UniProt P28702). The experiment can be described thus: ATG_RXRb_TRANS: Attagene TRANS-FACTORIAL HepG2 Assay for human Retinoid X Receptor beta (RXRb) (AID 2283013; active means hit-call score of the fitted dose curve at least 0.9, where 1 is the maximum). An outline of the steps:
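Multiplexed TRANS reporter assay in HepG2; 24 h dosing; reporter mRNA by RT-PCR/CE fluorescence; gain-of-signal relative to DMSO.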

Experiment [18] concerns the target Retinoic acid receptor alpha (Homo sapiens) (UniProt P10276). Put plainly: ATG_RARa_TRANS: Attagene TRANS-FACTORIAL HepG2 Assay for human Retinoic Acid Receptor alpha (RARa) (AID 2283005; active means hit-call score of the fitted dose curve at least 0.9, where 1 is the maximum). Summed up:
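Reporter transcripts, measured by RT-PCR with fluorescent labeling and capillary electrophoresis after 24 h dosing, reflect activity of an exogenous human RARa–GAL4 fusion in transiently transfected HepG2. Fitted for increase relative to DMSO.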

Experiment [19] addresses human RAR-related Orphan Receptor gamma (RORg), RORC (gene 6097) (UniProt P51449). Put plainly: ATG_RORg_TRANS: Attagene TRANS-FACTORIAL HepG2 Assay for human RAR-related Orphan Receptor gamma (RORg) (AID 2283011; active means hit-call score of the fitted dose curve at least 0.9, where 1 is the maximum). Summed up:
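Transient MRTU transfection of HepG2 (TRANS format, exogenous NR-Gal4 chimera). 24 h dosing. Total RNA → oligo(dT) RT → PCR → 6-FAM labelling → HpaI cut → CE. Gain vs DMSO.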

For experiment [20], the target named is human Peroxisome Proliferator-activated Receptor alpha (PPARa), PPARA (gene 5465) (UniProt Q07869). The experiment can be described thus: ATG_PPARa_TRANS: Attagene TRANS-FACTORIAL HepG2 Assay for human Peroxisome Proliferator-activated Receptor alpha (PPARa) (AID 2283001; active means hit-call score of the fitted dose curve at least 0.9, where 1 is the maximum). An outline of the steps:
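Reporter transcripts from GAL4-UAS units in transfected HepG2 were quantified 24 h after dosing. Detection used reverse transcription, PCR, fluorescent primer extension and capillary electrophoresis, with DMSO as baseline.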

Records with an inconclusive call do not appear. Activity calls are given as the source filed them. How the source made its calls, unless noted: active means hit-call score of the fitted dose curve at least 0.9, where 1 is the maximum; inactive means score below 0.9.

Retinoic acid receptor alpha (Homo sapiens), sequence (P10276 whole entry, looked up, the tested form may be a part): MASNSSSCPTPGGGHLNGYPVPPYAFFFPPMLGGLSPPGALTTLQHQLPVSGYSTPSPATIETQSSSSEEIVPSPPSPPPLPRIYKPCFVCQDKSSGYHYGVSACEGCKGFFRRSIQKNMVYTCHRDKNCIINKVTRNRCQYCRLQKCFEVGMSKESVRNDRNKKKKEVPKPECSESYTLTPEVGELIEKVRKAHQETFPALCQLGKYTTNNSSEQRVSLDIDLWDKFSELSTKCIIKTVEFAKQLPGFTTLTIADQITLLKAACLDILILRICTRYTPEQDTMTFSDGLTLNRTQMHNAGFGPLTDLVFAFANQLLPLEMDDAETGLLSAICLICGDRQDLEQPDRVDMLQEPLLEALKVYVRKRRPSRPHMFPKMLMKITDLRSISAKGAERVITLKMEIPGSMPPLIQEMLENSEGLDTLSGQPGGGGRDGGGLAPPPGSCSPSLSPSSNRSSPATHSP
Retinoic acid receptor RXR-alpha (Homo sapiens), sequence (P19793 whole entry, looked up, the tested form may be a part): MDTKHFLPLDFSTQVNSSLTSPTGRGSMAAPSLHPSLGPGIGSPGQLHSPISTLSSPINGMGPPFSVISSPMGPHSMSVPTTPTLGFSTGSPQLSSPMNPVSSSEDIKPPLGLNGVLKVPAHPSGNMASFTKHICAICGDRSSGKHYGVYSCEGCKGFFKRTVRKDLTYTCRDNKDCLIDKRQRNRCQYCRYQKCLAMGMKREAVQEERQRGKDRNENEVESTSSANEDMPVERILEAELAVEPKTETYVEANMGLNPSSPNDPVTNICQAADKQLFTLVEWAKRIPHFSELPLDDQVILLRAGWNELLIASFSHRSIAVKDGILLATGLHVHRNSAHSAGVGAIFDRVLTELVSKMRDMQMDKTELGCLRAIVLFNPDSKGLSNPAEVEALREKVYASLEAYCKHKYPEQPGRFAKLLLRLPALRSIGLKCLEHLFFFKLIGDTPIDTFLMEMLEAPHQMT
human Thyroid Receptor alpha (THRa1), THRA (gene 7067), sequence (P10827 whole entry, looked up, the tested form may be a part): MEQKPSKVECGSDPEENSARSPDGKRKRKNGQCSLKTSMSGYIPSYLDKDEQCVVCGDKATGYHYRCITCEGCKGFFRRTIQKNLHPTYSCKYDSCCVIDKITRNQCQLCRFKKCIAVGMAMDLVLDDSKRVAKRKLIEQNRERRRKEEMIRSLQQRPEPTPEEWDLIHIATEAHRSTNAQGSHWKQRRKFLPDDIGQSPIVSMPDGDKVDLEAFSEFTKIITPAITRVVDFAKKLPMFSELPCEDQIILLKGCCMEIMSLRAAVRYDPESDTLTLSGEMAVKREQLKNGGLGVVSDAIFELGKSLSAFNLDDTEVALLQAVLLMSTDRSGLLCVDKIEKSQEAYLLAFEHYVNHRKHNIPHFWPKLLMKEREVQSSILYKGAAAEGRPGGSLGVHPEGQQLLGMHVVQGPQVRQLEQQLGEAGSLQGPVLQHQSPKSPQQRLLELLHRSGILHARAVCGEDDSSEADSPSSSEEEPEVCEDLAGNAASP
human Retinoid X Receptor beta (RXRb), RXRB (gene 6257), sequence (P28702 whole entry, looked up): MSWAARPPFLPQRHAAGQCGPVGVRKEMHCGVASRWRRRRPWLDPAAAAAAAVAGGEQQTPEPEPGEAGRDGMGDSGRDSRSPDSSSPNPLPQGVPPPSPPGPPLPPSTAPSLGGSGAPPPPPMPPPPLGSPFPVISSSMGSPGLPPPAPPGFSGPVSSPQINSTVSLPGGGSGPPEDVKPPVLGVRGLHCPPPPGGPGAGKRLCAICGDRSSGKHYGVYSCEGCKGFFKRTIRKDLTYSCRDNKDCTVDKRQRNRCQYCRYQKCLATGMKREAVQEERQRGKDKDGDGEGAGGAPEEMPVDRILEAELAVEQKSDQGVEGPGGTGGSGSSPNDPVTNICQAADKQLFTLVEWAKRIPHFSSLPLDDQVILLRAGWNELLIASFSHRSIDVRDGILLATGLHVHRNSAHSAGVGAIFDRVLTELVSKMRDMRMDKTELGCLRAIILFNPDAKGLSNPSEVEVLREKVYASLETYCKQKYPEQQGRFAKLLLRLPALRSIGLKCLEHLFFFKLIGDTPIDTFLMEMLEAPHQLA
Peroxisome proliferator-activated receptor gamma (Homo sapiens), sequence (P37231 whole entry, looked up, the tested form may be a part): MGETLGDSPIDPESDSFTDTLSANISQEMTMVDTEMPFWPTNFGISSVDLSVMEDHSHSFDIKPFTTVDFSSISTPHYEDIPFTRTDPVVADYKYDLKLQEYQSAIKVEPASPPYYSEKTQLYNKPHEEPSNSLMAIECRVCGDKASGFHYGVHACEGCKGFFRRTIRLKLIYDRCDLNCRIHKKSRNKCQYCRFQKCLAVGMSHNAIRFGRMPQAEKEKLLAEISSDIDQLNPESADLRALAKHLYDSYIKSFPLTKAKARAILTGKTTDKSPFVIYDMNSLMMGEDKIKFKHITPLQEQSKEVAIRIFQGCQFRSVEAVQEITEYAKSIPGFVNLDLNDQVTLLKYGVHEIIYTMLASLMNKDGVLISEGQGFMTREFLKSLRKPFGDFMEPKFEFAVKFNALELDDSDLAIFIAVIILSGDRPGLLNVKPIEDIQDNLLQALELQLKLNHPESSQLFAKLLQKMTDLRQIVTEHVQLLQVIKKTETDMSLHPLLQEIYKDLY
human Retinoic Acid Receptor beta (RARb), RARB (gene 5915), sequence (P10826 whole entry, looked up, the tested form may be a part): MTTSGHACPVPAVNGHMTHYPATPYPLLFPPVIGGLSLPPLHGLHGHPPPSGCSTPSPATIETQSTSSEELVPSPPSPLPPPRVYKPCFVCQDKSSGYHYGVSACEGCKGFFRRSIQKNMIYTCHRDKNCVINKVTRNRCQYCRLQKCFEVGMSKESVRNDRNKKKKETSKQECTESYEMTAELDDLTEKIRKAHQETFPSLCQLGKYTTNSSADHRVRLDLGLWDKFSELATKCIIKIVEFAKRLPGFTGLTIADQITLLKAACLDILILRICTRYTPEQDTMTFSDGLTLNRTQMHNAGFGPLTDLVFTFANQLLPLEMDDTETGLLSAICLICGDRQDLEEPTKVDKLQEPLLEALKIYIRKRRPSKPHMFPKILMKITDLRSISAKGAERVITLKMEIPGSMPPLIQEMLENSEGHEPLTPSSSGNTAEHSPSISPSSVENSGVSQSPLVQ
Nuclear receptor subfamily 1 group I member 2 (Homo sapiens), sequence (O75469 whole entry, looked up, the tested form may be a part): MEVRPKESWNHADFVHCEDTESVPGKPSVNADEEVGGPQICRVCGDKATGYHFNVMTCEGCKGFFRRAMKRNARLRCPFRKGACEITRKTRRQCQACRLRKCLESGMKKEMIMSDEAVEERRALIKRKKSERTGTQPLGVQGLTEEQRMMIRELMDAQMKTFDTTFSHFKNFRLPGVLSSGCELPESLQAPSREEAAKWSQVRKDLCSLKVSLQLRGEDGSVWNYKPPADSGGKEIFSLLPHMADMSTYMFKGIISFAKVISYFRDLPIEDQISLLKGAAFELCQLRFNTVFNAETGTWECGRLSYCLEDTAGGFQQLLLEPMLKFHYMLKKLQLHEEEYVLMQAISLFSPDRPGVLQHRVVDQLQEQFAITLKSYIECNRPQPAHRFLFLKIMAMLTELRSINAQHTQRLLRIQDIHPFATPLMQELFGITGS
E-selectin (Homo sapiens), sequence (P16581 whole entry, looked up): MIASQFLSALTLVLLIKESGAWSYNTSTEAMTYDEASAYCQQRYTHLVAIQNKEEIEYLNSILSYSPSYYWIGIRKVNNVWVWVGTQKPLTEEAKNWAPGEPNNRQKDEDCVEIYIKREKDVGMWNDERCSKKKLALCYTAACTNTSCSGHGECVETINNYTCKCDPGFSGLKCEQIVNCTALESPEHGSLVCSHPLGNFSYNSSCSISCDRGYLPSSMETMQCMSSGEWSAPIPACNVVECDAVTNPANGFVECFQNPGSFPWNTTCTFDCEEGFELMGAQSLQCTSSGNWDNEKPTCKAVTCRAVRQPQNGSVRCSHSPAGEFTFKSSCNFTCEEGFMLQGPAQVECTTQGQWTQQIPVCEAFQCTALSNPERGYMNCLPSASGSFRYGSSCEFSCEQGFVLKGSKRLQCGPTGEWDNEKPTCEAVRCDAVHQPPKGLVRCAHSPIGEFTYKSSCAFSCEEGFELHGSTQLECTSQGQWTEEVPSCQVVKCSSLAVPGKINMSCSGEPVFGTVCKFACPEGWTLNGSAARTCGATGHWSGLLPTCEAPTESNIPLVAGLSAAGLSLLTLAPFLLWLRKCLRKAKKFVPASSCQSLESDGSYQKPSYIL
human Retinoic Acid Receptor gamma (RARg), RARG (gene 5916), sequence (P13631 whole entry, looked up, the tested form may be a part): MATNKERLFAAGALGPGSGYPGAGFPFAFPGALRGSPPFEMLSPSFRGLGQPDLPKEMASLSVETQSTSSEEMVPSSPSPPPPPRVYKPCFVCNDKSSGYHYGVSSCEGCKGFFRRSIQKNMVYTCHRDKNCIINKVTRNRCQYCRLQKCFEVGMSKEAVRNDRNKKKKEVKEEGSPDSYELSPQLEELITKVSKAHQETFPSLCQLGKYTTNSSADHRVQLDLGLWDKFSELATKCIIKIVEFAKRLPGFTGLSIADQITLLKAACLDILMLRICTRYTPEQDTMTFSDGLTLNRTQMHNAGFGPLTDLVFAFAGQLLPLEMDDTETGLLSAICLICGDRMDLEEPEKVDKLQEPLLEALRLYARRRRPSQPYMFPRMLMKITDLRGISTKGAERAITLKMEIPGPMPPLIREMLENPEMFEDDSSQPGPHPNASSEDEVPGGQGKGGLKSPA

The AC50 is the midpoint of the concentration-response curve, whichever way the signal moves. On to `CC(C)(C)C(O)/C(=C\c1ccc(Cl)cc1Cl)n1cncn1` (stereo not drawn), for which the half-maximal activity concentration (AC50) was 30.4 µM (active) in experiment [1]; 26.3 µM (active) in [5]; 24 µM (active) in experiment [11]; 32.9 µM (active) in [12]; 30.9 µM (active) in experiment [13]; 22.6 µM (active) in [14]. Moreover, the AC50 in experiment [15] is 31.6 µM (active). Besides, the molecule was called inactive in [2], in [3], in experiment [4], in experiment [6], in experiment [7] and in experiment [8]. Also, the outcome in experiment [9] and in experiment [10] was inactive.
For the molecule `COP(=O)(OC)OC=C(Cl)Cl`, the result in experiment [1], in experiment [2], in experiment [3], in experiment [6], in experiment [7] and in experiment [12] was inactive. In addition, the result in [13] and in experiment [14] was inactive. Further, the half-maximal activity concentration (AC50) in experiment [5] is 17.6 µM (active); in experiment [15], 20 µM (active).
For the molecule `Cc1cc(C)nc(NC(=O)NS(=O)(=O)c2ccccc2C(=O)OC2COC2)n1`, the result in experiment [1], in experiment [3], in experiment [4], in experiment [5], in [6] and in experiment [8] was inactive. Also, the call in experiment [16], in [17], in experiment [10], in experiment [11], in experiment [12] and in experiment [13] was inactive. Further, the outcome in experiment [14] and in [15] was inactive.
`C[C@H]1[C@H](c2ccc(Cl)cc2)SC(=O)N1C(=O)NC1CCCCC1`: the outcome in [1], in [3], in [4], in experiment [18], in experiment [8] and in experiment [17] was inactive. Moreover, the molecule was classed as inactive in experiment [10], in [11] and in [12]. Also, the half-maximal activity concentration (AC50) in experiment [5] was 13.1 µM (active); in [6], 16 µM (active); in experiment [13] it was 20 µM (active); in experiment [14], 8.84 µM (active); in experiment [15], 21.8 µM (active).
`CC(C)N(C(=O)COc1nnc(C(F)(F)F)s1)c1ccc(F)cc1`: the outcome in experiment [1], in experiment [2], in experiment [3], in experiment [5], in experiment [9] and in experiment [17] was inactive. For the same molecule, the result in experiment [11], in [12], in [13] and in experiment [15] was inactive. Moreover, the concentration at half-maximal activity (AC50) was 14.3 µM (active) in [6] and 22.4 µM (active) in [14].
As for `CC1(C)C(C=C(Cl)Cl)C1C(=O)OC(C#N)c1ccc(F)c(Oc2ccccc2)c1` (stereo not drawn), the outcome in experiment [1], in [3], in experiment [4], in [18], in experiment [19] and in experiment [9] was inactive. Moreover, the molecule was called inactive in experiment [17], in [10], in experiment [11], in experiment [12], in experiment [13] and in [15]. For the same molecule, the figures for the AC50 in [5], in [6] and in [14] were 10.2 µM (active), 20.9 µM (active) and 7.95 µM (active), respectively.
Take `CNC(=O)Oc1ccccc1OC(C)C`: the result in [1], in experiment [20], in experiment [3], in experiment [4], in experiment [5] and in experiment [6] was inactive. For the same molecule, the molecule was classed as inactive in [19], in experiment [11], in experiment [13], in experiment [14] and in experiment [15]. In [12], the AC50 is 5.51 µM (active).
For `O=[N+]([O-])/N=C1\NCCN1Cc1ccc(Cl)nc1`, the result in experiment [1], in experiment [3], in [4], in [18], in experiment [5] and in experiment [6] was inactive. Further, the molecule was classed as inactive in experiment [8], in experiment [9], in experiment [17], in experiment [10], in experiment [11] and in [12]. Also, the outcome in [13], in experiment [14] and in experiment [15] was inactive. For the same molecule, the AC50 in [7] is 90.7 µM (active).

The values above are taken from PubChem BioAssay (EPA / NIEHS).
